Inconclusive results are not listed. Active and inactive are the calls of the source. The call rests on the fitted dose curve; in most records, active means well fitted curve in the direction sought with a large enough effect; inconclusive means small, poorly fitted or top-dose-only effect, or another doubt; inactive means no such curve, though single readings can be large; an effect the other way counts as inactive or inconclusive.
Assays:
[1] = Viability counterscreen for antagonist of constitutive androstane receptor (CAR) against the NCATS DSHEA and TCM libraries (AID 1794837);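 further: compound exposure lasted 24 h before viability reading; 0% is about no effect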
Method in brief: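 Cells: HepG2 line carrying CYP2B6 reporter and hCAR, seeded and attached 5 h. Then pin-transferred test substances plus agonist CITCO at 48 uM final; 24 h incubation; fluorogenic viability reagent, 1 h.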

[2] = Viability counterscreen for agonist of constitutive androstane receptor (CAR) against the NCATS DSHEA and TCM libraries (AID 1794838);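 further: HepG2 cells with CYP2B6 reporter and hCAR plus 0.75 µM PK11195 antagonist; 0% is about no effect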
Method in brief: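 Cell health was measured as CellTiter-Fluor signal in HepG2-CYP2B6-hCAR cells treated for 24 h with substances alongside the hCAR antagonist PK11195 (0.75 uM final).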

[3] = biological target: Nuclear receptor subfamily 1 group I member 3 (Homo sapiens) (UniProt Q14994); assay: Primary qHTS for agonist of constitutive androstane receptor (CAR) against the NCATS DSHEA and TCM libraries (AID 1794839);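 further: HepG2 cells expressing human CAR with a CYP2B6 reporter plus PK11195 antagonist; luciferase reporter luminescence read with ONE-Glo; 0% is about no effect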
Method in brief: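 qHTS, agonist mode: HepG2-CYP2B6-hCAR, 2,500 cells/well, 5 h attach; cpds + PK11195 0.75 µM final; 24 h, 37 °C, 5% CO2. Readouts: CellTiter-Fluor (405/540 nm), then ONE-Glo luminescence.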

[4] = HepG2 viability counterscreen (readout 2: ATP content) against the NCATS DSHEA and TCM libraries (AID 1794840); further: 0% is about no effect
Method in brief: (§1)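 Same wells read twice: first fluorescence from cleaved GF-AFC substrate (25 uM final, 30 min, 37C) for live-cell protease, then CellTiter-Glo luminescence after 30 min at room temperature for ATP. HepG2 cells were exposed ~24 h to substances.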

[5] = HepG2 viability counterscreen (readout 1: protease activity) against the NCATS DSHEA and TCM libraries (AID 1794841);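 further: cells exposed to compounds for about 24 h before the protease read; 0% is about no effect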
Method in brief: as §1

[6] = biological target: Cytochrome P450 3A4 (Homo sapiens) (UniProt P08684); assay: qHTS for inhibitors of CYP3A4 against the NCATS DSHEA and TCM libraries (AID 1919971);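 further: on the % scale 0 is the no-effect control and ±100 the full control effect; inhibition lowers luminescence from luciferin made by CYP3A4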
Method in brief: (§2)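 Each CYP isoform and its pro-luciferin substrate, at isoform-specific final concentrations, were preincubated 15 min at RT with substances. NADPH regeneration solution (1x) started a 30-45 min reaction, and P450-Glo luminescence was read.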

[7] = biological target: Cytochrome P450 2C9 (Homo sapiens) (UniProt P11712); assay: qHTS for inhibitors of CYP2C9 against the NCATS DSHEA and TCM libraries (AID 1919973);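 further: luminogenic pro-luciferin CYP2C9 substrate turned into luciferin with NADPH regeneration; series mostly up to about 34 µM; on the % scale 0 is the no-effect control and ±100 the full control effect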
Method in brief: as §2

[8] = biological target: Cytochrome P450 2C19 (Homo sapiens) (UniProt P33261); assay: qHTS for inhibitors of CYP2C19 against the NCATS DSHEA and TCM libraries (AID 1919974);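 further: luminescence from luciferin released by CYP2C19 oxidation of a pro-luciferin substrate; on the % scale 0 is the no-effect control and ±100 the full control effect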
Method in brief: as §2

[9] = KB-3-1 P-gp reporter qHTS against the NCATS DSHEA and TCM libraries (AID 1919975); further: 0% is about no effect
Method in brief: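 KB-3-1 parental line, 1536-well qHTS: cells seeded, ~4 h attachment, pintool compound addition, ~72 h at 37C, then CellTiter-Glo, 30 min RT, luminescence. Concentration-response format.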

[10] = qHTS Counterscreen for compound interference against the NCATS DSHEA and TCM libraries (AID 1919978); settings: firefly luciferase detection reagent interference, luminescence;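 further: compounds preincubated with 1 µM D-luciferin or buffer before detection reagent; % of control where 0% means no effect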
Method in brief: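 Compounds, titrated from 19.5 nM to 39.8 uM final, were pinned onto 1 uM D-luciferin or plain 100 mM potassium phosphate. After 15 min at room temperature, luciferin detection reagent was added for 30 min before the luminescence read.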

[11] = Dual reporter qHTS for agonist of Pregnane X Receptor (hPXR) against the NCATS DSHEA and TCM libraries: Fluorescence readout (AID 1920058); further: 0% is about no effect
Method in brief: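 Viability readout (CellTiter-Fluor, 405/540 nm, 1 h) from agonist-mode PXR dual reporter in hPXR-Luc HepG2 cells. Substances ~24 h, 37 °C, 5% CO2; rifampicin reference, tetraoctyl ammonium bromide cytotoxic control.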

[12] = biological target: Nuclear receptor subfamily 1 group I member 2 (Homo sapiens) (UniProt O75469); assay: Dual reporter qHTS for agonist of Pregnane X Receptor (hPXR) against the NCATS DSHEA and TCM libraries: Luminescence readout (AID 1920059); further: 0% is about no effect
Method in brief: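 hPXR-Luc HepG2 cells, 2000/well in 5% charcoal-stripped FBS medium, attached 5 h, then exposed 24 h at 37C to compounds. Viability by CellTiter-Fluor, then luciferase luminescence with ONE-Glo.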

[13] = biological target: Nuclear receptor subfamily 1 group I member 2 (Homo sapiens) (UniProt O75469); assay: Dual reporter qHTS for antagonist of Pregnane X Receptor (hPXR) against the NCATS DSHEA and TCM libraries: Luminescence Readout (AID 1920060);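 further: HepG2 cells carrying hPXR luciferase reporter stimulated with rifampicin at 2 µM; 0% is about no effect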
Method in brief: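 HepG2 hPXR-Luc, 2000 cells/well, charcoal-stripped FBS medium; 5 h attach; RIF 2 uM final; 24 h 37C/5% CO2; CellTiter-Fluor 1 h, fluor 405/540; ONE-Glo 30 min RT, lum.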

Nuclear receptor subfamily 1 group I member 2 (Homo sapiens), sequence (O75469 whole entry, looked up): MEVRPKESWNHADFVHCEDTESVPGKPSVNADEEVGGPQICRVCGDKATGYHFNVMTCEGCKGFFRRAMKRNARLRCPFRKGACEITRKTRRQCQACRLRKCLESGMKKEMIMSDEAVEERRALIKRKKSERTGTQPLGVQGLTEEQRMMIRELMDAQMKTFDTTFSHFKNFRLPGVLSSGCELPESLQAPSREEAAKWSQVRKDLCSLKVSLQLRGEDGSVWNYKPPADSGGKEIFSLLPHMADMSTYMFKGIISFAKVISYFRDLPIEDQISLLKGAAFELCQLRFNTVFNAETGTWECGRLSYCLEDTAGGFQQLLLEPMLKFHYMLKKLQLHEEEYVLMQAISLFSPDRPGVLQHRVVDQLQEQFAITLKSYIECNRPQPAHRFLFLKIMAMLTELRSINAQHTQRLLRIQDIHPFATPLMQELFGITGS
Nuclear receptor subfamily 1 group I member 3 (Homo sapiens), sequence (Q14994 whole entry, looked up): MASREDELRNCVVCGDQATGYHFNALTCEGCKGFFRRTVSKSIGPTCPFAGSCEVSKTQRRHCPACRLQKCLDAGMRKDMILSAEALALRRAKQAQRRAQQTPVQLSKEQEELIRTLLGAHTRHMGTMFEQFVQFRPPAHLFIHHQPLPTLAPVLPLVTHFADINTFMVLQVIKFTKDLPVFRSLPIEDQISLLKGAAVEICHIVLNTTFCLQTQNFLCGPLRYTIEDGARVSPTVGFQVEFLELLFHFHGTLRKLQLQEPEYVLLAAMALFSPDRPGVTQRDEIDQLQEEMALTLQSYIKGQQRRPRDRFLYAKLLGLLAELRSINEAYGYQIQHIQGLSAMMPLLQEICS
Cytochrome P450 2C9 (Homo sapiens), sequence (P11712 whole entry, looked up): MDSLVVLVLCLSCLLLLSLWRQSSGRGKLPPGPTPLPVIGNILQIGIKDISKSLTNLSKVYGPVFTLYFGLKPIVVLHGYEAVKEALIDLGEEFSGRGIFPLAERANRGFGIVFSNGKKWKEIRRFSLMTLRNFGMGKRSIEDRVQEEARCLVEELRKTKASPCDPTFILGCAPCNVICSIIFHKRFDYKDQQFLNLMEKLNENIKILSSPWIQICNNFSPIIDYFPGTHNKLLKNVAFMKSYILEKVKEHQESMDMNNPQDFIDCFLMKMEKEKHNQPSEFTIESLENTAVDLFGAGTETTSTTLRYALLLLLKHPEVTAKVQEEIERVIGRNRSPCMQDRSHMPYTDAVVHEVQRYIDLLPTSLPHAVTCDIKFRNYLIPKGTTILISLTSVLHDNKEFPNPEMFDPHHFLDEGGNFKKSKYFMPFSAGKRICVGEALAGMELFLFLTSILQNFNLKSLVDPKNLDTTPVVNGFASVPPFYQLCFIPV
Cytochrome P450 3A4 (Homo sapiens), sequence (P08684 whole entry, looked up, canonical isoform): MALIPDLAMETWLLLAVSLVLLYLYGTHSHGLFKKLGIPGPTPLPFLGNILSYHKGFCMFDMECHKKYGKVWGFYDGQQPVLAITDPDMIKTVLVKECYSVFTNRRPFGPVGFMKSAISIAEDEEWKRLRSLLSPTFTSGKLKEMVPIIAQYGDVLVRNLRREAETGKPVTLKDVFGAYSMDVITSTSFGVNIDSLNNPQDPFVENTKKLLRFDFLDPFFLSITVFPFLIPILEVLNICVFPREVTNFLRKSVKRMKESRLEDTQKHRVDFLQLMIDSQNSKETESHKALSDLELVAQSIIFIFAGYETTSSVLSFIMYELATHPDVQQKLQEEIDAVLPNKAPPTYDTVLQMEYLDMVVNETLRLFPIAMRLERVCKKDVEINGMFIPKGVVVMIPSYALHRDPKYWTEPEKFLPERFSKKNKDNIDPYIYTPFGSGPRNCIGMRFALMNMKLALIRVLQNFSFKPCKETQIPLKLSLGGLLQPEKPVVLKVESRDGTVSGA
Cytochrome P450 2C19 (Homo sapiens), sequence (P33261 whole entry, looked up): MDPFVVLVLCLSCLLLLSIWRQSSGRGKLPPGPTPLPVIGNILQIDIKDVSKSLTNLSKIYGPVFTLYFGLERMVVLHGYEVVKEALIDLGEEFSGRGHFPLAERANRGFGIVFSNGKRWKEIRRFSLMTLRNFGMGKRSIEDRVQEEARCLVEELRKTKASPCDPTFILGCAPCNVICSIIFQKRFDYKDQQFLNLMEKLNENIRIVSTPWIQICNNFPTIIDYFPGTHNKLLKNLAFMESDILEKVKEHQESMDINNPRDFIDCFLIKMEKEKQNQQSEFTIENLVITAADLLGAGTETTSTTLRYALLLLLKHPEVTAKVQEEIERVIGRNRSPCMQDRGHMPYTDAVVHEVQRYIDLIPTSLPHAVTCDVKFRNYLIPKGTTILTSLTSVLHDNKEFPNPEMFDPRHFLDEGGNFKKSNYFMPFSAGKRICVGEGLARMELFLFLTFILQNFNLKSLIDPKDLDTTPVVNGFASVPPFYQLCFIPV

CC(C)=CCC[C@](C)(O[C@@H]1O[C@H](CO)[C@@H](O)[C@H](O)[C@H]1O)[C@H]1CC[C@]2(C)[C@@H]1[C@H](O)C[C@@H]1[C@@]3(C)CC[C@H](O[C@@H]4O[C@H](CO)[C@@H](O)[C@H](O)[C@H]4O[C@@H]4O[C@H](CO)[C@@H](O)[C@H](O)[C@H]4O)C(C)(C)[C@@H]3CC[C@]12C
inactive: outcome [1] | outcome [2] | Potency [3] | outcome [4] | outcome [5] | Potency [6] | Potency [7] | Potency [8] | outcome [9] | max response [10] 4.23% | outcome [11] | Potency [12] | outcome [13]

— PubChem BioAssay (NCATS)
